Test results: PubChem BioAssay AID1508611 (The Scripps Research Institute Molecular Screening Center, 2020)
Among all 6,700 compounds or so, about 20 (0.3%) were called active. This excerpt belongs to a sample that is enriched for actives. Values without a mark were called inactive.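 The calls were made as follows: active = mean percent activation in the counterscreen above 29.09%; inactive = the rest.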

The compounds below were run against Glucose-dependent insulinotropic receptor (Homo sapiens) (UniProt Q8TDV5) (assay: GPR119 activators in beta-arrestin cells, counter-screen for GPR151 activator project, cell-based, PathHunter beta-arrestin, luminescence, triplicate (AID 1508611;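 also: counterscreen on off-target GPR119 to flag nonselective hits from the GPR151 activator screen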)). Conditions: 90 min, at 11.2 µM, active compounds read high, 0 = compound-well median, 100 = enzyme-acceptor control.
Sequence of Glucose-dependent insulinotropic receptor (Homo sapiens) (Q8TDV5 whole entry, looked up): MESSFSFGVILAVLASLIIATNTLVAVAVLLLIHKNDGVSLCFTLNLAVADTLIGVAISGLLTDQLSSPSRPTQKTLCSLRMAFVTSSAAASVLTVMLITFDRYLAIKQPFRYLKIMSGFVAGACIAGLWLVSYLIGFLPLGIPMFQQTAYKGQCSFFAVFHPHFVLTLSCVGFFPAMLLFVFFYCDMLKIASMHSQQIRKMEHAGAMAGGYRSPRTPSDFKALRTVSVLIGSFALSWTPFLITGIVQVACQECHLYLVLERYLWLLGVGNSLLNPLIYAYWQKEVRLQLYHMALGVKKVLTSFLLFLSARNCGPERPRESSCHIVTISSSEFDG

| SMILES | activation [%] |
| --- | --- |
| CC(=O)c1cccc(-c2nc(Nc3ccc(Oc4ccccc4)cc3)c3ncn(-c4ccsc4)c3n2)c1 | 1.29 |
| O=C(CN1C(=O)CCC1=O)Nc1ccc(S(=O)(=O)N2CCOCC2)cc1 | 9.75 |
| CCN(CC)S(=O)(=O)c1ccc(C)c(NS(=O)(=O)c2cccc(C#N)c2)c1 | -6.36 |
| CC(=O)Oc1cccc(N2C(=O)C3C4c5ccccc5C(C)(c5ccccc54)C3C2=O)c1 (stereo unspecified) | -7.48 |
| O=C(CC1C(=O)NCCN1Cc1ccc2ccccc2c1)NCCCn1cccn1 (stereo unspecified) | 1.24 |
| O=C(c1cc([N+](=O)[O-])ccc1NC1CCCCC1)N1CCOCC1 | -18.9 |
| Cc1ccc2cc(C#N)c(SCCO)nc2c1 | -5.53 |
| c1ccc(-c2nc(-c3cccs3)[nH]c2-c2cccs2)cc1 | -1.67 |
| C=C(C)CSc1nc2sc3c(c2c(=O)n1-c1ccc(OC)cc1)CC(C)(C)OC3 | 13.8 |
| Cc1cccc(-n2nc3c(c2NC(=O)CCC2CCCCC2)CS(=O)(=O)C3)c1C | 7.21 |
| NC(=O)C1CCN(C(=O)c2ccc(-c3ccccc3)cc2)CC1 | -13.1 |
| CCc1ccc(NS(=O)(=O)c2ccc(Cl)cc2)cc1 | 1.55 |
| CCOc1ccc(N2C(=O)C3C4c5ccccc5C(C(C)O)(c5ccccc54)C3C2=O)cc1 (stereo unspecified) | -4.77 |
| O=C(/C=C/Nc1ccccc1NS(=O)(=O)c1ccc([N+](=O)[O-])cc1)c1ccco1 | -7.75 |
| O=C(Nc1ccc2[nH]ncc2c1)N1CCCNCC1 | 3.8 |
| CC1CCN(C(=O)C(NS(=O)(=O)c2ccc3c(c2)oc(=O)n3C)C(C)C)CC1 (stereo unspecified) | 6.52 |
| Cc1nnc(SCC(=O)NCc2ccccc2)s1 | -8.49 |
| COc1cccc(-c2nnc(NC(=O)CSc3ccccc3)o2)c1 | 6.53 |
| COc1cccc(C(=O)NC(=S)Nc2ccc(OC)cc2OC)c1 | 5.05 |
| Cc1ccc(NCC(=O)N/N=C\c2ccc(I)o2)cc1 | -0.01 |
| FC(F)(F)c1ccc(Cn2cnc3c(NCc4cccc(C(F)(F)F)c4)nc(Nc4ccc(N5CCOCC5)cc4)nc32)cc1 | -10.4 |
| COc1nc(Nc2ccccc2)nc(-c2c(C)noc2C)n1 | -7.06 |

| SMILES | activation [%] |
| --- | --- |
| CC(=O)Nc1ccc(NC(=O)c2ccc3nc(Br)sc3c2)cc1 | -3.64 |
| COCCNC(=O)c1cc2c(=O)n3ccccc3nc2n(CCc2ccccc2)c1=N | 3.06 |
| CCOC(=O)C1=CN(C)C=C(C(=O)OCC)C1c1ccc(OC)cc1 | 7.33 |
| C/C(=N/N1CCN(Cc2ccc(C)cc2C)CC1)c1ccc([N+](=O)[O-])cc1 | -0.84 |
| COc1ccccc1C1C(C(N)=O)=C(C)Nc2nc(CCCO)nn21 (stereo unspecified) | -6.42 |
| COc1ccc(/C=C(\C#N)C(=O)Nc2cccc(S(=O)(=O)N3CCCCC3)c2)cc1 | -10.3 |
| CC(=O)c1c(C)[nH]c(C(=O)N2CCN(c3ccc(Cl)cc3)CC2)c1C | 2.38 |
| COc1ccc(OC)c(NC(=O)CSc2nnc3[nH]c(=O)c(C)c(C)n23)c1 | 3.38 |
| COc1ccc(N2C(=O)C(Cl)=C(Nc3ccc(C)cc3)C2=O)cc1 | 9.02 |
| CC(=O)Cn1c(=O)c2c(nc3n2CCCN3c2ccc(Br)cc2)n(C)c1=O | 8.64 |
| O=C(c1ccccc1)N1CCCCC(Sc2ncnc3sc4c(c23)CCCC4)C1=O (stereo unspecified) | 0.65 |
| O=C(C(Cc1ccccc1)N1C(=O)C2C3c4ccccc4C(c4ccccc43)C2C1=O)N1CCOCC1 (stereo unspecified) | 7.72 |
| O=C(CC12CC3CC(CC(C3)C1)C2)Nc1ccc2oc(=O)ccc2c1 | -8.76 |
| CCCOC1(C(F)(F)F)NC(=O)N(c2ccc(C(C)C)cc2)C1=O (stereo unspecified) | -7.99 |
| COC(=O)[C@@H]1CC[C@H](C)[C@@H](c2ccc(C)cc2)N1C(=O)c1ccc(/C=N/O[C@H](C)c2cn([C@@H]3COC[C@H]3O)nn2)cc1 | -5.11 |
| Clc1ccccc1C1C=C(c2ccc(I)cc2)Nc2nnnn21 (stereo unspecified) | -6.17 |
| CCCCOC(=O)C1=C(C)NC2=C(C(=O)CCC2)C1c1cccc([N+](=O)[O-])c1 (stereo unspecified) | -13.7 |
| COc1ccc(C2=NN(C(=O)c3cc(OC)c(OC)c(OC)c3)C(c3ccc(Cl)cc3)C2)cc1OC (stereo unspecified) | 10.6 |
| CC(/C=N\NC(=O)CSc1nc(C)cc(C)n1)=C\c1ccccc1 | -12.7 |
| CSc1nc(N)nc2nc[nH]c12 | -1.61 |
| COc1ccc(C(=O)Nc2sc3c(c2C(N)=O)CCCC3)cc1 | -10 |
| O=C1CCC(CCNCCOc2ccccc2)N1CCc1ccccc1 (stereo unspecified) | 12.1 |

| SMILES | activation [%] |
| --- | --- |
| Oc1ccc(Cn2cc[nH]c2=S)cc1 | -8.52 |
| CC(C)n1c(Nc2ccc3ncccc3c2)nc2c(NC3CC3)ncnc21 | 3.65 |
| CCN1CCCC1CNc1nc(=S)[nH]c2ccccc12 (stereo unspecified) | -5.74 |
| COc1ccc(-c2noc(N3CCC(C(=O)NCCCN4CCN(C)CC4)CC3)n2)cc1 | 3.82 |
| CC(C)N1CCc2c(sc(NC(=O)Cc3ccccc3)c2C#N)C1 | -3.52 |
| CCOc1ccc(NC(=O)N2CCN(CC)CC2)cc1 | 6.5 |
| Cc1ccccc1C(=O)NCc1nc(-c2ccc(Cl)cc2)no1 | 10.3 |
| CCOc1ccc(C(=O)Nc2nnc(CC)s2)cc1[N+](=O)[O-] | -8.62 |
| O=c1[nH]c(=S)[nH]c(O)c1C=Nc1ccc(F)c(Cl)c1 | 5.32 |
| CC(C)CNc1nc2c(c(=O)[nH]c(=O)n2C)n1CC(C)O (stereo unspecified) | 5.13 |
| COc1cc([N+](=O)[O-])ccc1NC(=S)NCc1cc(C)n(C)n1 | -4.23 |
| Cc1ccc(NC(=O)CSc2nnc(-c3ccc(N)cc3)n2C)cc1Cl | 5.44 |
| COCCNC(=O)CSc1nccn1Cc1ccco1 | 5.14 |
| COc1ccc(NC(=S)N2CCN(S(=O)(=O)c3ccc(F)cc3)CC2)c(OC)c1 | -3.67 |
| CCOc1cc2c(cc1OCC)C(c1ccc3ccccc3c1)NCC2 (stereo unspecified) | -1.89 |
| CC(=O)NC(CC(=O)O)c1ccc(F)cc1 (stereo unspecified) | 3.48 |
| Cc1ccccc1CC1(CO)CCCN(Cc2ccncc2)C1 (stereo unspecified) | -3.82 |
| O=C(CN1C(=O)c2ccccc2C1=O)NC(c1ccccc1)c1ccc(Br)cc1 (stereo unspecified) | -12.4 |
| CCN1/C(=C/c2ccc3cc(C)ccc3[n+]2CC)Sc2ccc(-c3ccccc3)cc21 | 0.91 |
| C[C@H]1Cc2c(COc3ccccc3)nc3c(c2CO1)CN(C(=O)NCc1ccco1)CC3 | 9.06 |
| CO[C@@H]1COC(=O)[C@@H](C)COC(=O)[C@H](C)NC(=O)C/C=C/[C@H]1C | 10.4 |
| COc1cccc(/C=C2/C(=O)NC(=O)N(c3ccccc3F)C2=O)c1 | 15.2 |

| SMILES | activation [%] |
| --- | --- |
| CCCn1ncc(CN2CCCC(N3CCC(CO)CC3)C2)c1C (stereo unspecified) | 1.74 |
| Cc1ccc(N2C(=O)CC(N3CCN(Cc4ccc(Cl)cc4)CC3)C2=O)cc1Cl (stereo unspecified) | 6.82 |
| COCCN1C(=O)CC(CC(=O)NCc2nc3ccccc3[nH]2)(c2ccccc2C)C1=O (stereo unspecified) | 3.87 |
| COc1ccc([N+](=O)[O-])cc1NC(=O)C1CC(Cl)=CCC1C(=O)O (stereo unspecified) | -0.8 |
| CCc1nnc2n1N(C(C)=O)C(c1ccc3c(c1)CCCC3)=C(C(C)=O)S2 | 3.36 |
| COc1cc(NC(=O)c2sc3ncnc(N4CCCCC4)c3c2C)cc(OC)c1OC | 0.56 |
| Cc1cc(N2CCOCC2)ccc1C=C1C(=O)c2ccccc2C1=O | 1.45 |
| COc1cccc(/C=C(\C#N)c2nc3ccc(C)cc3[nH]2)c1OC | 17.6 |
| COc1cc(C(C)=Nc2c(C)n(C)n(-c3ccccc3)c2=O)cc(O)c1OC | 3.69 |
| O=C(N/N=C/c1cc(Cl)ccc1O)c1cc(-c2ccccc2)n[nH]1 | -13.8 |
| CC1=C(C(=O)Nc2cccc(F)c2)C(c2ccccn2)C2=C(CCCC2=O)N1 (stereo unspecified) | 0.3 |
| CN(Cc1nc(-c2ccc3c(c2)OCO3)no1)C1CCCc2ccccc21 (stereo unspecified) | 0.92 |
| Cc1cc(CN(C)Cc2ccc(OCC(O)CN(C)Cc3ccccc3)cc2)n[nH]1 (stereo unspecified) | -0.59 |
| COc1ccc(Nc2nc(-c3ccc(F)cc3)cs2)c(OC)c1 | 5.77 |
| CSc1ncc(C(=O)NCCc2c[nH]c3ccccc23)c(C)n1 | -0.1 |
| Cc1ccc(NC(=O)c2cccc(N(C)C)c2)cc1NC(=O)c1ccc(O)cc1 | -0.12 |
| O=C(Cc1cccs1)Nn1c(-c2cccc([N+](=O)[O-])c2)nc2ccccc2c1=O | 13.2 |
| CS(=O)(=O)N(CC(=O)Nc1ccc(F)cc1F)c1ccc(F)cc1 | -2.79 |
| CCOC(=O)c1cccc(NC(=O)/C=C/c2ccccc2)c1 | 2.43 |
| O=C(CCn1cnc2c(cnn2-c2ccc(F)cc2)c1=O)NCCC1=CCCCC1 | 1.14 |
